Drawing on PubChem BioAssay (NCI), this text covers growth for 37 compounds.

The panel holds about 83,000 compounds, 20% with a hit somewhere; the sample as a whole holds those more often.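 Method: cells in 96-well plates; compound added at one concentration; 48 h incubation; percent growth measured; values under 10 scored active.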 Active and inactive are the calls of the source.

In one assay the test system is CAKI-1 renal. Nature of the assay: NCI-60 one-dose screen, 48 h (100 = growth as untreated, 0 = no growth, -100 = all killed). The note with it: 10 µM.
For `CC/C(=C(/c1ccc(O)cc1)c1ccc(OCCN(C)C(=O)COCCOCCNC(=O)c2ccc3c(c2)CN([C@@H]2CCC(=O)NC2=O)C3=O)cc1)c1ccccc1`, the growth was 95.5% (inactive).

With `CC/C(=C(/c1ccc(O)cc1)c1ccc(OCCN(C)C(=O)CCOCCNC(=O)Cc2ccc3c(c2)CN([C@@H]2CCC(=O)NC2=O)C3=O)cc1)c1ccccc1`, the growth was 94.9% (inactive).

Take `CC/C(=C(/c1ccc(O)cc1)c1ccc(OCCN(C)C(=O)COCCOCCNC(=O)Cc2ccc3c(c2)CN([C@@H]2CCC(=O)NC2=O)C3=O)cc1)c1ccccc1`: the growth was 101% (inactive).

With `CC/C(=C(\c1ccc(O)cc1)c1ccc(OCCNC)cc1)c1ccccc1`, the growth is 85.3% (inactive).

`CC/C(=C(\c1ccc(O)cc1)c1ccc(OCCN(C)C(=O)CCOCCNC(=O)c2ccc3c(c2)CN([C@@H]2CCC(=O)NC2=O)C3=O)cc1)c1ccccc1`: the growth is 94.5% (inactive).

With `CC/C(=C(\c1ccc(O)cc1)c1ccc(OCCN(C)C(=O)COCCNC(=O)Cc2ccc3c(c2)CN([C@@H]2CCC(=O)NC2=O)C3=O)cc1)c1ccccc1`, the growth is 90.1% (inactive).

Still in this assay, the particulars now being: 10 µM unless noted.
As to `O=C(Nc1ccc(S(=O)(=O)N2CCCCC2)cc1)C(Cl)Cl`, the growth was 97.9% (inactive).

Consider `O=C(c1ccc(Cl)cc1)C1[C@H](c2ccccc2Cl)[C@@H](c2ccccc2)NC12C(=O)Nc1ccccc12` (some centres not stated), for which the growth is 3.65% (active).

Regarding `O=C(c1ccc(O)cc1)C1[C@H](c2ccc(Cl)cc2)[C@@H](c2ccccc2)NC12C(=O)Nc1ccccc12` (some centres not stated), the growth was 3.82% (active).

For the compound `Cc1ccc2nc(SCc3ccccc3F)n(-c3ccccc3)c(=O)c2c1`, the growth is 83.3% (inactive).

On to `CCCCNc1ccc2c3c(cccc13)C(=O)N(NCC(O)COc1ccc3c(C)cc(=O)oc3c1)C2=O` (configuration not stated), for which the growth was 85.6% (inactive).

For the compound `c1n[nH]cc1-c1nc2ccc3[nH]ncc3c2c2c1CC1(CC2)COC1`, the growth is 12.3% (inactive).

Turning to `CCN1CCN(Cc2ccc(C(=O)Nc3cccc(Nc4ccc5c(OC)cccc5n4)c3)cc2C(F)(F)F)CC1`, the growth was -98.3% (active).

For `O=C(NN1C(=O)/C(=C/C=C/c2ccc([N+](=O)[O-])o2)SC1=S)c1ccc([N+](=O)[O-])cc1`, the growth is -100% (active).

As for `C=CCn1c(O)c(N=Nc2nc(-c3cc4ccccc4oc3=O)cs2)c2ccccc21`, the growth is 94.3% (inactive).

As for `CCCCCCCCCCCCCCCCCC(=O)Nc1ccc(OC)cc1`, the growth is 98% (inactive).

Regarding `Cn1cc(-c2cc(N)n3nc(-c4c[nH]c5ccc(Cl)cc45)cc3n2)c2cc(Br)cnc21`, the growth is -63% (active).

As for `COC(=O)c1ccc(-c2c(-c3ccccc3)c(F)c3oc(C(=O)OC)c(N)c3c2-c2ccccc2)cc1`, the growth was 81.1% (inactive).

Regarding `COc1ccc(-c2nc3ccccc3n2CC(=O)N=Nc2c(O)[nH]c3ccc(Br)cc23)cc1`, the growth is 74.9% (inactive).

Consider `O=C(N/N=C/c1c[nH]c2ccccc12)Nc1ccccc1Cl`, for which the growth was 16.1% (inactive).

On to `COc1ccc(CCC2NCCc3c(Br)c4c(c(OC)c32)OCO4)cc1` (configuration not stated), for which the growth was 16.5% (inactive).

On to `CN(C)c1nc(NCCNS(=O)(=O)c2ccc(C(=O)/C=C/c3ccc(Cl)cc3)cc2)nc(N2CCOCC2)n1`, for which the growth was -61.2% (active).

Take `COc1ccccc1NC(=O)N/N=C/c1c[nH]c2ccccc12`: the growth is 42% (inactive).

On to `O=C1/C(=C/c2cnc(-c3ccccc3)s2)SC(=S)N1Cc1ccc2c(c1)OCO2`, for which the growth is 37.3% (inactive).

On to `N#CC1=C(c2cccs2)Nc2c(c(-c3ccccc3)nn2-c2ccccc2)C12C(=O)Nc1ccccc12` (configuration not stated), for which the growth is 63.4% (inactive).

On to `COc1ccc2[nH]c(=O)cc(-n3ncc(C(=O)/C=C/c4cc(OC)c(OC)c(OC)c4)c3C)c2c1`, for which the growth was 14.6% (inactive).

With `C[C@H](NC(=O)c1ccc2c(-c3ccc(C(F)(F)F)cc3)cccc2c1)c1ccccn1`, the growth was 38.8% (inactive).

`Cn1cc(Nc2ncnc(-c3ccc(N4CCCC4)c(C#N)c3)n2)cn1`: the growth is 22.4% (inactive).

For `CCCCCCCCc1cccc(CC(=O)Nc2ccc(C)cc2C(=O)O)c1`, the growth is 36.1% [25 µM] (inactive).

As for `O=C1CCC(N2C(=O)c3cccc(NCCCCCC(=O)N4CCN(c5ccc6nc7c(nc6c5C(F)(F)F)C(=O)c5ncccc5C7=O)CC4)c3C2=O)C(=O)N1` (configuration not stated), the growth is -78.8% (active).

As to `CN1C(=O)/C(=C\C(=O)c2cc3ccccc3oc2=O)c2ccccc21`, the growth was 65.2% (inactive).

`Cc1ccc2nc(NC(=O)Nc3cccc(Cl)c3)sc2c1`: the growth is 90.7% (inactive).

As for `O=C1Nc2ccccc2/C1=C\c1ccc(OCC(=O)c2ccc(Br)cc2)cc1`, the growth is 67.8% (inactive).

For `COc1ccc2[nH]cc(-c3cc(N)n4nc(-c5c[nH]c6ccccc56)cc4n3)c2c1`, the growth is -59.5% (active).

On to `Cn1cc(-c2cc(N)n3nc(-c4c[nH]c5ccc(Cl)cc45)cc3n2)c2cccnc21`, for which the growth is -62.3% (active).

For the compound `Cc1ccc(-c2cc(C(=O)N=Nc3c(O)[nH]c4ccc(F)cc34)c3ccccc3n2)cc1`, the growth was 62.9% (inactive).

With `O=C(NN1C(=O)/C(=C/C=C/c2ccc([N+](=O)[O-])o2)SC1=S)c1ccncc1`, the growth is -100% (active).
